A short description of test [1]: ATG_TGFb_CIS: Attagene CIS-FACTORIAL HepG2 Assay for human Transforming Growth Factor (TGF) (AID 2282967; active = hit-call score of the fitted dose curve at least 0.9, where 1 is the maximum; inactive = score below 0.9). The following applies: HepG2 Attagene CIS TGFb reporter, mRNA transcription; actives raise or lower the signal. Summed up: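 Bidirectional fitting relative to DMSO gave the endpoint. Underlying data: reporter mRNA from HepG2 cells carrying transiently transfected cis-regulated reporter constructs, harvested 24 h after dosing and analyzed by RT-PCR and capillary electrophoresis.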

A short description of test [2]: ATG_VDRE_CIS: Attagene CIS-FACTORIAL HepG2 Assay for human Vitamin D Receptor Element (VDRE) (AID 2282968; active = hit-call score of the fitted dose curve at least 0.9, where 1 is the maximum; inactive = score below 0.9). The following applies: HepG2 VDRE cis-reporter transcription, actives raise or lower the signal. Summed up: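 Compounds were applied for 24 h to HepG2 cells transfected with promoter-regulated reporter units. Total RNA was reverse-transcribed, and reporter amplicons were fluorescently labelled and sized by capillary electrophoresis.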

In test [3] the target is Nuclear receptor subfamily 1 group I member 3 (Homo sapiens) (UniProt Q14994). In words: ATG_CAR_TRANS: Attagene TRANS-FACTORIAL HepG2 Assay for human Constitutive Androstane Receptor (CAR) (AID 2282969).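 Note: activators raise reporter mRNA above DMSO so AC50 marks induction.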 Particulars: HepG2 Attagene TRANS-FACTORIAL CAR reporter. The method, boiled down:
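Transiently transfected HepG2, multiplex TRANS reporters (CAR-Gal4 chimera driving GAL4-UAS reporter). 24 h dosing. Readout: reporter transcript by RT-PCR + capillary electrophoresis, fluorescence intensity; positive direction vs DMSO.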

Test [4] addresses Estrogen receptor (Homo sapiens) (UniProt P03372). Description: ATG_ERa_TRANS: Attagene TRANS-FACTORIAL HepG2 Assay for human Estrogen Receptor alpha (ERa) (AID 2282970). Particulars: HepG2 Attagene TRANS ERa GAL4 reporter, mRNA. The method, boiled down: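 Gal4-fusion ERa transactivation, measured as reporter transcript level in transiently transfected HepG2 cells. Exposure 24 h; RT-PCR plus capillary electrophoresis with fluorescence detection.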

Test [5] addresses X-box-binding protein 1 (Homo sapiens) (UniProt P17861). Description: ATG_Xbp1_CIS: Attagene CIS-FACTORIAL HepG2 Assay for human X-box Binding Protein 1 (XBP1) (AID 2282972; active = hit-call score of the fitted dose curve at least 0.9, where 1 is the maximum; inactive = score below 0.9). Particulars: HepG2 XBP1 cis-element reporter, Attagene multiplex; actives raise or lower the signal. Summed up:
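Read-out: fluorescent reporter mRNA fragments resolved by capillary electrophoresis after RT-PCR. Human HepG2 liver cells carried transfected cis-promoter reporter units and were exposed to chemicals for 24 hours. Gain or loss of signal fitted relative to DMSO baseline.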

Test [6] in a line: ATG_M_19_TRANS: Attagene TRANS-FACTORIAL HepG2 Assay for M19 Transcription Factor (Internal Marker) (AID 2282974). Particulars: HepG2 Attagene TRANS-FACTORIAL M19 internal marker reporter. Summed up:
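Cells: human HepG2, transiently transfected with multiplexed reporter transcription units. Exposure: 24 h. Detection: RT-PCR of reporter mRNA with capillary electrophoresis. Analysis: gain-of-signal vs DMSO.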

The target in test [7] is Glucocorticoid receptor (Homo sapiens) (UniProt P04150). Description: ATG_GR_TRANS: Attagene TRANS-FACTORIAL HepG2 Assay for human Glucocorticoid Receptor (GR) (AID 2282978).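 Note: activators score as hits since higher reporter transcript over DMSO is fitted.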 The following applies: HepG2 Attagene TRANS GR reporter, mRNA transcription. The method, boiled down:
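In this trans-factorial format, exogenous NR-GAL4 chimeric proteins in transfected HepG2 cells regulate GAL4-UAS reporter transcription. After 24 h treatment, reporter mRNA induction relative to DMSO is read by RT-PCR and capillary electrophoresis.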

Test [8] addresses Nuclear receptor subfamily 4 group A member 2 (Homo sapiens) (UniProt P43354). Description: ATG_NURR1_TRANS: Attagene TRANS-FACTORIAL HepG2 Assay for human Nuclear Receptor Related Protein 1 (NURR1) (AID 2282985). Particulars: HepG2 Attagene TRANS reporter, mRNA readout. Summed up:
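Endpoint: reporter mRNA increase relative to DMSO. HepG2 cells transfected with reporter units, treated 24 h; RNA processed by RT-PCR, labelling, HpaI digestion and capillary electrophoresis.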

Test [9] deals with Transcriptional activator Myb (Homo sapiens) (UniProt P10242). In words: ATG_Myb_CIS: Attagene CIS-FACTORIAL HepG2 Assay for human Myeloblastosis (Myb) Proto-Oncogene Transcription Factor (AID 2282986; active = hit-call score of the fitted dose curve at least 0.9, where 1 is the maximum; inactive = score below 0.9). Particulars: HepG2 Attagene CIS-FACTORIAL Myb reporter transcription; actives raise or lower the signal. The method, boiled down: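 Steps: transfect HepG2 with cis-regulated reporter units; dose with chemical for 24 h; isolate RNA, reverse-transcribe, PCR-amplify and FAM-label reporter sequences; digest with HpaI; resolve by capillary electrophoresis. Activity fitted in both directions relative to DMSO.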

In test [10] the target is Nuclear respiratory factor 1 (Homo sapiens) (UniProt Q16656). Description: ATG_NRF1_CIS: Attagene CIS-FACTORIAL HepG2 Assay for human Nuclear Respiratory Factor 1 (NRF1) Orphan Gene (AID 2282987; active = hit-call score of the fitted dose curve at least 0.9, where 1 is the maximum; inactive = score below 0.9). The following applies: HepG2 NRF1 cis-element reporter, Attagene multiplex; actives raise or lower the signal. The method, boiled down:
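Fluorescence intensity of labelled reporter cDNA fragments, resolved by capillary electrophoresis, served as readout for NRF1 cis-element activity. Transiently transfected HepG2 cells were dosed for 24 hours; activity in either direction was fitted against DMSO negative control.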

Test [11] is described as follows: ATG_NFI_CIS: Attagene CIS-FACTORIAL HepG2 Assay for human Nuclear Factor I (NFI) (AID 2282989; active = hit-call score of the fitted dose curve at least 0.9, where 1 is the maximum; inactive = score below 0.9). The following applies: HepG2 cis-regulatory reporter, NFI response element transcription; actives raise or lower the signal. The method, boiled down:
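Cells: human liver HepG2, transiently transfected with promoter-regulated reporter transcription units. Exposure 24 h. Detection: fluorescent RT-PCR products separated by capillary electrophoresis, normalised to DMSO negative control.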

Test [12] can be described thus: ATG_GAL4_TRANS: Attagene TRANS-FACTORIAL HepG2 Assay for GAL4 (Internal Marker) (AID 2282976). The following applies: HepG2 Attagene TRANS GAL4 internal marker reporter. The method, boiled down:
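Background-control readout: GAL4-UAS reporter transcript in transiently transfected HepG2 cells after 24 h compound exposure. Measured by RT-PCR, 6-FAM primer extension, HpaI digest and capillary electrophoresis; gain-of-signal fit versus DMSO.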

Test [13] addresses Oxysterols receptor LXR-beta (Homo sapiens) (UniProt P55055). In words: ATG_LXRb_TRANS: Attagene TRANS-FACTORIAL HepG2 Assay for human Liver X Receptor beta (LXRb) (AID 2282981). Particulars: HepG2 Attagene TRANS GAL4-LXRb reporter, mRNA. The method, boiled down:
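Multiplexed reporter assay, HepG2, 24 h dosing. Fluorescence of labelled RT-PCR products after capillary electrophoresis gives transcript level; positive fitting direction relative to DMSO.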

Test [14] has as its target Hepatocyte nuclear factor 4-alpha (Homo sapiens) (UniProt P41235). Description: ATG_HNF4a_TRANS: Attagene TRANS-FACTORIAL HepG2 Assay for human Hepatocyte Nuclear Factor 4 alpha (HNF4a) (AID 2282982). Particulars: HepG2 HNF4a transactivation reporter, mRNA readout. The method, boiled down:
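Endpoint reflects transcriptional activation of a GAL4-UAS reporter by an HNF4a-GAL4 chimera in transfected HepG2 cells, 24 h post-dosing. Fluorescence from RT-PCR products separated by capillary electrophoresis; DMSO baseline.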

Test [15] addresses Steroid hormone receptor ERR1 (Homo sapiens) (UniProt P11474). Description: ATG_ERRa_TRANS: Attagene TRANS-FACTORIAL HepG2 Assay for human Estrogen-Related Receptor alpha (ERRa) (AID 2282971). Particulars: HepG2 Attagene TRANS reporter, ERRa transactivation. The method, boiled down:
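HepG2 cells transiently transfected with GAL4-UAS reporter units and chimeric NR-Gal4 constructs; after 24 hour compound incubation, reporter mRNA quantified by RT-PCR, fluorescent labelling and capillary electrophoresis, gain of signal versus DMSO.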

Test [16] deals with Bile acid receptor (Homo sapiens) (UniProt Q96RI1). In words: ATG_FXR_TRANS: Attagene TRANS-FACTORIAL HepG2 Assay for Farnesoid X Receptor (FXR) (AID 2282979).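 Note: hits raise reporter mRNA above DMSO so AC50 marks FXR activation.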 Particulars: HepG2 Attagene TRANS FXR-GAL4 reporter transcription. The method, boiled down: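 HepG2 cells were transiently transfected with GAL4-UAS reporters driven by chimeric NR-Gal4 proteins and dosed for 24 h. Reporter mRNA was quantified by RT-PCR, fluorescent labelling, HpaI digestion and capillary electrophoresis, with gain of signal scored versus DMSO.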

Test [17] deals with Estrogen-related receptor gamma (Homo sapiens) (UniProt P62508). Description: ATG_ERRg_TRANS: Attagene TRANS-FACTORIAL HepG2 Assay for human Estrogen-Related Receptor gamma (ERRg) (AID 2282977).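 Note: hits increase reporter signal over DMSO so potencies reflect activators.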 Particulars: HepG2 Attagene TRANS reporter, ERRg transactivation. Summed up: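 Induction of reporter transcripts through a chimeric NR-Gal4 protein is quantified in transfected human HepG2 liver cells after 24 h chemical exposure, using RT-PCR with capillary electrophoresis detection and DMSO as baseline.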

Test [18] concerns the target Oxysterols receptor LXR-alpha (Homo sapiens) (UniProt Q13133). Description: ATG_LXRa_TRANS: Attagene TRANS-FACTORIAL HepG2 Assay for human Liver X Receptor alpha (LXRa) (AID 2282980). The following applies: HepG2 Attagene TRANS reporter, LXRa transactivation. The method, boiled down:
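HepG2 cells transiently transfected with GAL4-UAS reporter units for chimeric NR-Gal4 proteins, exposed to chemicals for 24 h. Reporter mRNA quantified by RT-PCR and capillary electrophoresis; gain of signal fitted relative to DMSO.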

A short description of test [19]: ATG_M_06_TRANS: Attagene TRANS-FACTORIAL HepG2 Assay for M06 Transcription Factor (Internal Marker) (AID 2282983). The following applies: HepG2 Attagene TRANS M06 internal marker reporter. The method, boiled down:
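mRNA levels of a reporter transcript, quantified as FAM fluorescence on capillary electrophoresis, served as readout. HepG2 cells expressing exogenous GAL4-chimera reporter constructs were exposed for 24 h. Gain of signal over DMSO was evaluated.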

Test [20] is described as follows: ATG_M_32_TRANS: Attagene TRANS-FACTORIAL HepG2 Assay for M32 Transcription Factor (Internal Marker) (AID 2282984). Particulars: HepG2 Attagene TRANS M32 internal marker reporter. Summed up:
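Internal-marker readout from a multiplexed transcription reporter panel. HepG2 cells were transfected with GAL4-UAS reporter units, treated 24 hours, and reporter transcript levels determined by fluorescence after RT-PCR and capillary separation.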

We go through eight compounds from PubChem BioAssay (EPA / NIEHS).

“And” between values parts separate entries of the source, which are not always exact repeats. Identical values can stand only once. Inconclusive results are not listed. Where a structure was tested more than once in an assay, its records may differ in their call. The source made the active and inactive calls. Rule for the calls, unless noted: active = hit-call score of the fitted dose curve at least 0.9, where 1 is the maximum; inconclusive = response in the unintended direction; inactive = score below 0.9.

Broadly, the AC50 is the concentration at which the activity in the assay is half-maximal.

Sequence of Oxysterols receptor LXR-alpha (Homo sapiens) (Q13133 whole entry, looked up, the tested form may be a part): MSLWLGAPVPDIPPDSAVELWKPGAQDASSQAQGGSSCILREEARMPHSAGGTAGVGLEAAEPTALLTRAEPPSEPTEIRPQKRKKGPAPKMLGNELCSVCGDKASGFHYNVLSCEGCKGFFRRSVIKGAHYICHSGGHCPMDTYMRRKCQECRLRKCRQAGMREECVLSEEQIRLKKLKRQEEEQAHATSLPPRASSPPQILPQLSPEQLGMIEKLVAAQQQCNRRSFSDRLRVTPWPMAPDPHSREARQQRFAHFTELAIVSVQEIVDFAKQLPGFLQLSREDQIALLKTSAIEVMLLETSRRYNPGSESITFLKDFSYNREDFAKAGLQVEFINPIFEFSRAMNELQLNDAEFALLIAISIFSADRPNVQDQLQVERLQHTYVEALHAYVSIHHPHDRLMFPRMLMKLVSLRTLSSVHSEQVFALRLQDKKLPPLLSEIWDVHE
Sequence of Nuclear receptor subfamily 1 group I member 3 (Homo sapiens) (Q14994 whole entry, looked up, the tested form may be a part): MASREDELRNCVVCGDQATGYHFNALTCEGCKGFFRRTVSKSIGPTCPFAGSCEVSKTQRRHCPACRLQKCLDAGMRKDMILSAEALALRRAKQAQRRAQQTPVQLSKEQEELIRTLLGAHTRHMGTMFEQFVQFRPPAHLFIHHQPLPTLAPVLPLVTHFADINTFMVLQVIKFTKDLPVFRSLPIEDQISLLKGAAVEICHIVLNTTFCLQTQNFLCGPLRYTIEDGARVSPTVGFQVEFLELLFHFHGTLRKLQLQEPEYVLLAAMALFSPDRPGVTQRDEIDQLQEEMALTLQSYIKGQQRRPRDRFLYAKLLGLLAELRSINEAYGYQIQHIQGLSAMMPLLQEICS
Sequence of Oxysterols receptor LXR-beta (Homo sapiens) (P55055 whole entry, looked up, the tested form may be a part): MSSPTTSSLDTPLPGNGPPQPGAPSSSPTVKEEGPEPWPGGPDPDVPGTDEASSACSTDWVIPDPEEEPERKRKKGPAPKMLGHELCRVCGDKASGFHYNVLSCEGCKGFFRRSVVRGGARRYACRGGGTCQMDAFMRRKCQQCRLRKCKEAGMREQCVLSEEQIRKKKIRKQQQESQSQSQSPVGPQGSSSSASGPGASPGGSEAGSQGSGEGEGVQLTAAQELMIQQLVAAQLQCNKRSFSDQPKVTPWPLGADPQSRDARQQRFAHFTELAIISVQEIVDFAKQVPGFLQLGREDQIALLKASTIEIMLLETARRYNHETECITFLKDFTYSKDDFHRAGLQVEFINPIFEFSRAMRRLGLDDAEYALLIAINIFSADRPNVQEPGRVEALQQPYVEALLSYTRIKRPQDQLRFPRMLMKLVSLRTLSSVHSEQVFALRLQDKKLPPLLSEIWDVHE
Sequence of Transcriptional activator Myb (Homo sapiens) (P10242 whole entry, looked up): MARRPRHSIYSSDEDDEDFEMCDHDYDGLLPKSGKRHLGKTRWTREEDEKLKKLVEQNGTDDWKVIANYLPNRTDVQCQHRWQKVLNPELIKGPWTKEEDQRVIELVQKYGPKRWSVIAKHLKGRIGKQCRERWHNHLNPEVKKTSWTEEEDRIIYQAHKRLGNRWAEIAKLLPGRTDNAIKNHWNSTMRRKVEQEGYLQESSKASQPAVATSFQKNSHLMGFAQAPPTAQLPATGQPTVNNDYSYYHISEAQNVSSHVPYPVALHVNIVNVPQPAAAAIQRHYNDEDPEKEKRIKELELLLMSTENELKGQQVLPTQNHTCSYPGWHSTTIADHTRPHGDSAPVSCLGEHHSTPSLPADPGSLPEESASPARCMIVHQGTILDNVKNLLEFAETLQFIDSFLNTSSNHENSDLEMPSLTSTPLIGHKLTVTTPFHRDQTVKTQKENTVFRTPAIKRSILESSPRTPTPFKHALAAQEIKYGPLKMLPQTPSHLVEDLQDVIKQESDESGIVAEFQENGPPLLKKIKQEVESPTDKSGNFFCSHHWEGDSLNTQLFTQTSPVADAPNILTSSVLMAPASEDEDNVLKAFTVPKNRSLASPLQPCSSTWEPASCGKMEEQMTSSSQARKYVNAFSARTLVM
Sequence of Steroid hormone receptor ERR1 (Homo sapiens) (P11474 whole entry, looked up, the tested form may be a part): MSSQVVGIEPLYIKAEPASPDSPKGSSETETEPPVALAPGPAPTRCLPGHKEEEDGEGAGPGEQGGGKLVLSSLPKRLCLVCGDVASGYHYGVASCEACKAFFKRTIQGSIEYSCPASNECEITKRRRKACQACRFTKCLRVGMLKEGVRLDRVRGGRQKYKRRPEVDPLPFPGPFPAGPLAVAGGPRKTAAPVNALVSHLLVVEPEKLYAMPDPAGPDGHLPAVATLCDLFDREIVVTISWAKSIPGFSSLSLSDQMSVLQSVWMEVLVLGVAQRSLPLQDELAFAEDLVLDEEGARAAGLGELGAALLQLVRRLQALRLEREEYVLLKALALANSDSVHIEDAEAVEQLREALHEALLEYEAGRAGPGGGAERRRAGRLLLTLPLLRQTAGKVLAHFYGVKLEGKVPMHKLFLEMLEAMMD
Sequence of Estrogen-related receptor gamma (Homo sapiens) (P62508 whole entry, looked up, the tested form may be a part): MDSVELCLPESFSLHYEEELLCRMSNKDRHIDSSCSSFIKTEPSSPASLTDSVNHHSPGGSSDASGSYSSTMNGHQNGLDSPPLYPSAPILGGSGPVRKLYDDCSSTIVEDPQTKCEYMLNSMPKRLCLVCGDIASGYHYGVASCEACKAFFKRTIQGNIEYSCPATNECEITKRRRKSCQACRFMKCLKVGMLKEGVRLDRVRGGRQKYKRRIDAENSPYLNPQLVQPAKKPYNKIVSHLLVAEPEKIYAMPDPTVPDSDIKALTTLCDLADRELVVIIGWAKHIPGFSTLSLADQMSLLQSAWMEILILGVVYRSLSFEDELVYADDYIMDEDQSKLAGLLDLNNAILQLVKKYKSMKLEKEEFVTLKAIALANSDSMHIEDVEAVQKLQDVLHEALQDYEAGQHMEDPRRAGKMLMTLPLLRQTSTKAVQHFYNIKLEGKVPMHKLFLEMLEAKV
Sequence of Nuclear respiratory factor 1 (Homo sapiens) (Q16656 whole entry, looked up, the tested form may be a part): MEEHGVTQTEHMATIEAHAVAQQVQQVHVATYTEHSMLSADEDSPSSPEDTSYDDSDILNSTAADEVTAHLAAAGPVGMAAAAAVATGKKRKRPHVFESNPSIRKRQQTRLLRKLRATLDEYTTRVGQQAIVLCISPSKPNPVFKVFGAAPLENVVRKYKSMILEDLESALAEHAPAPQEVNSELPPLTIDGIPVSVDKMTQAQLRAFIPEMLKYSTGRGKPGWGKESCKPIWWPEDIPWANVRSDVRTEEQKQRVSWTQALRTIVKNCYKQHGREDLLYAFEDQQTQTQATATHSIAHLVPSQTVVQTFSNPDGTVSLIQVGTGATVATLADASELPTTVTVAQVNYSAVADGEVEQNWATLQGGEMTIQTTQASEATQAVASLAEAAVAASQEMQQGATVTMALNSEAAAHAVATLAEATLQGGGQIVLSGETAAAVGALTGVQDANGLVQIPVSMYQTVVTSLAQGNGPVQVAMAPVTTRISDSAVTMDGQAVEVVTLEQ
Sequence of Glucocorticoid receptor (Homo sapiens) (P04150 whole entry, looked up, the tested form may be a part): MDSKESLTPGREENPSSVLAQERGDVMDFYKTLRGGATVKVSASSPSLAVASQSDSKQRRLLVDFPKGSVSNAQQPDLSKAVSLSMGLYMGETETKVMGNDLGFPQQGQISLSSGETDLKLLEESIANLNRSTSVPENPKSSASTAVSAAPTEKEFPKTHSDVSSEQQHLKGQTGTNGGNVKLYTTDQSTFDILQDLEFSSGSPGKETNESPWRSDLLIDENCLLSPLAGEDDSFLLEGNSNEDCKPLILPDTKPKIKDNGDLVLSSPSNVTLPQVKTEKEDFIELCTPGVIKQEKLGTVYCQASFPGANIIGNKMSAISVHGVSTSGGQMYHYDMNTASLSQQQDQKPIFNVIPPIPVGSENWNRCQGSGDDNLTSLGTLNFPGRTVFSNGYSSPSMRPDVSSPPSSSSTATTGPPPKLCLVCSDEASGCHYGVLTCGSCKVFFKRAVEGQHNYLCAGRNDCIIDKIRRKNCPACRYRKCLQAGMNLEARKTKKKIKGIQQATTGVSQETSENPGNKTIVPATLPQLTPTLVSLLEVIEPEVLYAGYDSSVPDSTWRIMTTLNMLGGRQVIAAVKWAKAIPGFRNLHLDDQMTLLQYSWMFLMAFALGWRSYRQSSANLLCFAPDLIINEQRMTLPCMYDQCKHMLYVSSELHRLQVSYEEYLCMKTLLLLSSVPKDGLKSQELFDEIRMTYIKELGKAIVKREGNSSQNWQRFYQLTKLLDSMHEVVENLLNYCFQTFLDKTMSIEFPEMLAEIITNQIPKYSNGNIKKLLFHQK
Sequence of Hepatocyte nuclear factor 4-alpha (Homo sapiens) (P41235 whole entry, looked up, the tested form may be a part): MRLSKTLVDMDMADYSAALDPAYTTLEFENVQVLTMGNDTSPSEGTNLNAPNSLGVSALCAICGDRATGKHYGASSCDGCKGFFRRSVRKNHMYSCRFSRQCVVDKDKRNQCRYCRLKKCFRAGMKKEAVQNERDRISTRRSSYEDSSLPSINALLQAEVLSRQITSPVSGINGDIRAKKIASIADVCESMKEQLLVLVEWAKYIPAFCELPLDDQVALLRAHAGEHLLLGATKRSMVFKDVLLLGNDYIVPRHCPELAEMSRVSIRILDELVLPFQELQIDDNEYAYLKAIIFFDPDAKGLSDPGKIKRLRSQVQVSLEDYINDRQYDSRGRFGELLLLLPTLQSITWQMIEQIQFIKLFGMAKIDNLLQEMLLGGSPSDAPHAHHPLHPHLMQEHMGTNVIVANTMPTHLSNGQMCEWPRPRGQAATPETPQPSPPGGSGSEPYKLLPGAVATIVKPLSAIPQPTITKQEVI
Sequence of X-box-binding protein 1 (Homo sapiens) (P17861 whole entry, looked up, the tested form may be a part): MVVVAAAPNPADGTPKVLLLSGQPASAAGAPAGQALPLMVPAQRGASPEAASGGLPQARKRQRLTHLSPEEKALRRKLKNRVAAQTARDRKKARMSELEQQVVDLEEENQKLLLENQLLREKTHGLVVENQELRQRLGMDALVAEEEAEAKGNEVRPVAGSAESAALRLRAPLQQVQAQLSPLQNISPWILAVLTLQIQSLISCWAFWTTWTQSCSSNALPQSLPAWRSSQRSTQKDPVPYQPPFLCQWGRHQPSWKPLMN

Consider `O=C(O)c1cccc(C[C@@H]2COc3ccc(OCc4nc5cc(F)ccc5s4)cc3[C@@H]2O)c1`, for which the compound was classed as inactive in test [1], in test [2], in test [3], in test [4], in [6] and in [7]. Also, the result in test [8], in [9], in test [10] and in test [11] was inactive. Also, the AC50 in test [5] was 160 µM (active).

As for `CCCCCCCC/C=C\CCCCCCCC(=O)OC[C@@H](O)[C@H]1OC[C@H](O)[C@H]1O`, the result in [1], in test [2], in test [4], in test [5], in [6] and in test [12] was inactive. Further, the outcome in [13], in test [14], in [8], in test [9], in test [10] and in [11] was inactive.

As for `CCCCCCCCCCCCCCCCOS(=O)(=O)O`, the figures for the AC50 in [1] and in test [11] were 11.5 µM (active) and 24.6 µM (active), respectively. Besides, the compound was classed as inactive in [2], in test [4], in test [15], in [5], in test [6] and in [16]. In addition, the compound was classed as inactive in [13], in test [8], in test [9] and in [10].

Consider `CC[C@H](C)C(=O)O[C@H]1C[C@H](O)C=C2C=C[C@H](C)[C@H](CC[C@@H](O)C[C@@H](O)CC(=O)O)[C@H]21`, for which the compound was classed as inactive in test [1], in test [2], in [5], in test [12], in test [7] and in [13]. The call in [14], in test [9], in test [10] and in [11] was inactive.

Regarding `CNC(C)=O`, the compound was called inactive in test [1], in [2], in test [3], in [4], in [5] and in [8]. In addition, the call in test [9], in [10] and in test [11] was inactive.

Turning to `OCCC(F)(F)C(F)(F)C(F)(F)C(F)(F)F`, the outcome in test [1], in test [3], in test [4], in test [15], in [5] and in [6] was inactive. Besides, the result in test [12], in test [17], in test [7], in test [16], in test [18] and in test [13] was inactive. Moreover, the compound was classed as inactive in [14], in test [19], in test [20], in test [8], in test [9] and in test [10]. Moreover, in [11], the call was inactive.

Turning to `NC(=O)NN=Cc1ccc([N+](=O)[O-])o1`, the outcome in test [1], in test [2], in test [5], in test [7], in test [14] and in test [8] was inactive. Also, the outcome in [9], in test [10] and in test [11] was inactive.

`S=P(N1CC1)(N1CC1)N1CC1`: the outcome in test [1], in [2], in test [3], in test [4], in test [15] and in test [5] was inactive. For the same compound, the compound was classed as inactive in [6], in test [12], in [17], in test [7], in test [16] and in test [18]. The call in [13], in test [14], in test [19], in test [8], in test [9] and in [10] was inactive. Besides, the result in [11] was inactive. Also, the AC50 in test [2] was 17 µM (active) and 27.4 µM (active).
